# Reference: PubChem BioAssay (NCATS)
# Where “and” joins values, the source holds several entries; their conditions need not be identical. Identical values can stand only once. Results filed as inconclusive are left out. A call without a number means that no potency is given here. Calls of active or inactive are those of the source. Unless noted, the call rests on the fitted dose curve; in most records, active means well fitted curve in the direction sought with a large enough effect; inconclusive means small, poorly fitted or top-dose-only effect, or another doubt; inactive means no such curve, though single readings can be large; an effect the other way counts as inactive or inconclusive.
# Assays:
# [1] = Primary qHTS for small molecule stabilizers of the endoplasmic reticulum resident proteome: Secreted ER Calcium Modulated Protein (SERCaMP) assay (AID 1508630); further: potency means the concentration at half of the fitted maximal effect
# How it was run: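 The SH-SY5Y reporter protocol was run at 3 concentrations up to 38.3 uM (primary) or 11 concentrations (follow-up): 16 h compound, 100 nM thapsigargin for 4 h, then extracellular luciferase luminescence.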
# [2] = biological target: Cytochrome P450 2D6 (Homo sapiens) (UniProt P10635); assay: Cytochrome P450 family 2 subfamily D member 6 (CYP2D6) small molecule antagonists: luciferase biochemical (cell-free) qHTS assay (AID 1645840; active means well fitted curve in the direction sought with a large enough effect in the repeat runs; an effect the other way counts as inactive or inconclusive; further: nearly all actives have a fitted effect of over 55% in size; further: potency means the concentration at half of the fitted maximal effect)
# Sequence of Cytochrome P450 2D6 (Homo sapiens) (P10635 whole entry, looked up): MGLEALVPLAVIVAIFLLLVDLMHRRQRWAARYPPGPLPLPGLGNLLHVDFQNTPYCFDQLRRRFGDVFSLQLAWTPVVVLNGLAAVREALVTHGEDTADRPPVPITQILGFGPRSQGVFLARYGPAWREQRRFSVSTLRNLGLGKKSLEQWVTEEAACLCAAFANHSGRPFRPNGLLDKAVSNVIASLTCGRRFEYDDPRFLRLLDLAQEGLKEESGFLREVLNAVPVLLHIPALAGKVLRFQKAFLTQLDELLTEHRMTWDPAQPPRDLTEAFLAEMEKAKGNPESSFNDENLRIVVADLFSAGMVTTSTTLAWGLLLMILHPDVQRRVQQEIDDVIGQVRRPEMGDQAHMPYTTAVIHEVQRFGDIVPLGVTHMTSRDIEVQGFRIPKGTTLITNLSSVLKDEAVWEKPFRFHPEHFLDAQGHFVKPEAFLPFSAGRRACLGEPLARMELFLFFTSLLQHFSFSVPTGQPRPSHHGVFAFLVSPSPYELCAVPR
# How it was run: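 P450-Glo CYP2D6 system: proluciferin substrate converted by enzyme to luciferin, read by luminescence proportional to activity. Enzyme-substrate mix with compound 10 min at room temperature, then NADPH regeneration 1 h before detection reagent.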
# [3] = biological target: Cytochrome P450 2C9 (Homo sapiens) (UniProt P11712); assay: Cytochrome P450 family 2 subfamily C member 9 (CYP2C9) small molecule antagonists: luciferase biochemical (cell-free) qHTS assay (AID 1645842; active means well fitted curve in the direction sought with a large enough effect in the repeat runs; an effect the other way counts as inactive or inconclusive; further: nearly all actives have a fitted effect of over 55% in size; further: potency means the concentration at half of the fitted maximal effect)
# Sequence of Cytochrome P450 2C9 (Homo sapiens) (P11712 whole entry, looked up): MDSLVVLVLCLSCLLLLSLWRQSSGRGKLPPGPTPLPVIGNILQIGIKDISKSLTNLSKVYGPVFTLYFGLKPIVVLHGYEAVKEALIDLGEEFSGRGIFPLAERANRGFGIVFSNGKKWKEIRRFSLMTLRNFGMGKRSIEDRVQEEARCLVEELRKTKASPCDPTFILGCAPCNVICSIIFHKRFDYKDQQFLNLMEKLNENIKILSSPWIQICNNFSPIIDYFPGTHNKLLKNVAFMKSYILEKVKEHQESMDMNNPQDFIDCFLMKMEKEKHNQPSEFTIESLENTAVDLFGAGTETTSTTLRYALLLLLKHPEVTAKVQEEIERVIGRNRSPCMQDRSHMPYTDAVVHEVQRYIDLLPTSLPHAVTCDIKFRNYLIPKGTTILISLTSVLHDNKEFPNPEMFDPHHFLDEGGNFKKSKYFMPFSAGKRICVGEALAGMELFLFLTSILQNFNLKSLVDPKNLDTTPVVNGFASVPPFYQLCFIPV
# How it was run: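 P450-Glo CYP2C9 system: proluciferin substrate with enzyme in mix containing 0.4% BSA, 10 min at room temperature, then NADPH regeneration solution added and incubated 1 h at 37C. Detection reagent stopped reaction; luminescence read after 20 min as RLU.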
# [4] = biological target: N-terminal Xaa-Pro-Lys N-methyltransferase 1 (Homo sapiens) (UniProt Q9BV86); assay: Confirmatory qHTS for Inhibitors of N-terminal methyltransferase 1 (NTMT1): MTaseGlo Assay (AID 1645874); further: nearly all actives have a fitted effect of over 65% in size; further: potency means the concentration at half of the fitted maximal effect
# Sequence of N-terminal Xaa-Pro-Lys N-methyltransferase 1 (Homo sapiens) (Q9BV86 whole entry, looked up): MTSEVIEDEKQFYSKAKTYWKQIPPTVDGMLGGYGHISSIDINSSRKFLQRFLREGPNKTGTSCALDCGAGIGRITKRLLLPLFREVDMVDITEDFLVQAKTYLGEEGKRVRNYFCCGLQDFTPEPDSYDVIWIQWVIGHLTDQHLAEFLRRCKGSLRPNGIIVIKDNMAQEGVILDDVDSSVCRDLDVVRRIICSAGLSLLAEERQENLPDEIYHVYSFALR
# How it was run: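 Room-temperature NTMT1 reaction, 30 min, with 100 uM SAM and 1 uM SPKRIA substrate; enzyme 125 nM. Read-out: MTase-Glo luminescence, normalized to no-enzyme and DMSO controls.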
# [5] = Primary qHTS for inhibitors of nuclear receptor binding SET domain protein 2 (NSD2) in an isogenic RCH-ACV NSD2 p.E1099K mutant (9B) (AID 1645876); further: nearly all actives have a fitted effect of over 70% in size; further: potency means the concentration at half of the fitted maximal effect
# [6] = Primary qHTS for inhibitors of nuclear receptor binding SET domain protein 2 (NSD2) in an RCH-ACV wild type WT cells (2C) (AID 1645877); further: nearly all actives have a fitted effect of over 70% in size; further: potency means the concentration at half of the fitted maximal effect
# [7] = biological target: Cytochrome P450 3A4 (Homo sapiens) (UniProt P08684); assay: Cytochrome P450 family 3 subfamily A member 4 (CYP3A4) small molecule antagonists: luciferase qHTS assay (AID 1645841; active means well fitted curve in the direction sought with a large enough effect in the repeat runs; an effect the other way counts as inactive or inconclusive; further: nearly all actives have a fitted effect of over 45% in size)
# Sequence of Cytochrome P450 3A4 (Homo sapiens) (P08684 whole entry, looked up): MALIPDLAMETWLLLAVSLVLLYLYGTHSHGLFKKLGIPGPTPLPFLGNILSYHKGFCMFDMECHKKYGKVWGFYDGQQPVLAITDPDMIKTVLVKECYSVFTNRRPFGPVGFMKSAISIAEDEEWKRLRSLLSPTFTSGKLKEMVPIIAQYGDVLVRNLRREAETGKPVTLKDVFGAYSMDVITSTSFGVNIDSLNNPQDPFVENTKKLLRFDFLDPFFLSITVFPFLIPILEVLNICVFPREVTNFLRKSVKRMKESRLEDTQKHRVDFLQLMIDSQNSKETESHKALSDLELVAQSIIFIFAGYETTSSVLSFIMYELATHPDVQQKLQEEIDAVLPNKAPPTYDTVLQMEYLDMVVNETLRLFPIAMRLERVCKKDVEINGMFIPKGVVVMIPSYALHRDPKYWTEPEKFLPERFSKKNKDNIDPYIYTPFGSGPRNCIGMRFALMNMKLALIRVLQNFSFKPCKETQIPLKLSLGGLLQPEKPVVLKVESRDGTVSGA
# Description: National Center for Advancing Translational Sciences [NCATS]
# Cytochrome P450 (CYP) enzymes are membrane-bound hemeproteins that play a key role in metabolism of drugs and xenobiotics. Assaying the effect of chemicals on CYP isozymes is useful to minimize the adverse drug reactions and toxicities in drug development process. Chemical compounds were tested for their effect on CYP enzyme activities by using P450-Glo (TM) screening systems (Promega Corporation, Madison, WI). These systems provide a luminescent method containing proluciferin substrates and are converted to luciferin products by CYP isozymes. The luciferin products formed are detected with a luciferin detection reagent, and the amount of light produced is proportional to CYP activity. P450-Glo (TM) CYP3A4 screening system (Catalog. No. V9910) was used to detect the compounds that interfere in CYP3A4 activity. […]
# Two ul of enzyme-substrate mix was dispensed into medium binding white/solid 1536-well plates (Greiner Bio-One North America Inc., Monroe, NC) using a Flying Reagent Dispenser (FRD, Aurora Discovery, San Diego, CA). […] The reaction was stopped by adding 4 ul of detection reagent using an FRD and after 20 min incubation at room temperature, the luminescence signal was measured using a ViewLux plate reader (Perkin Elmer, Shelton, CT). Data were expressed as relative luminescence units.
# [8] = A High-Content qHTS Against Drug Library for the Identification of Small Molecules that Inhibit DYT1 Early Onset Primary Dystonia-Associated Cell Pathology (AID 1645839; calls by dose curve; further: series mostly up to about 46 µM)
# How it was run: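 High-content imaging quantified EGFP-TorsinA mislocalization in HEK293-derived cells inducibly expressing DYT1 mutant torsinA, after 48 h exposure to compound given together with tetracycline induction. Cell count served as a toxicity channel alongside %pathology.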
compound,measurement,setting,value
CCNC(=O)Nc1ccc(Oc2ncnc(N)c2C=NOC)cc1Cl,Potency,[1],inactive
same,Potency,[2],inactive
same,Potency,[3],inactive
C[C@H]1COC2=C1C(=O)C(=O)c1c2ccc2c1CCCC2(C)C,Potency,[1],inactive
O=C1C(CCC(O)c2ccc(F)cc2)C(c2ccc(O)cc2)N1c1ccc(F)cc1 (stereo not drawn),Potency,[1],inactive
CCN1CCC(n2cc(CNc3cc(Cl)c4ncc(C#N)c(Nc5ccc(F)c(Cl)c5)c4c3)nn2)CC1,Potency,[1],inactive
same,Potency,[2],12 µM (active)
same,Potency,[3],7.56 µM (active)
same,Potency,[4],10 µM (active)
same,Potency,[5],23.5 µM (active)
same,Potency,[6],18.6 µM (active)
C[C@@H]1CCO[C@H]2Cn3cc(C(=O)NCc4ccc(F)cc4F)c(=O)c(O)c3C(=O)N12,Potency,[1],inactive
same,Potency,[2],inactive
same,Potency,[3],inactive
same,Potency,[5],20.5 µM (active)
COC(=O)N1CCN(Cc2cccc(NC(=O)Nc3ccc(C)nc3)c2F)CC1,Potency,[1],inactive
same,Potency,[2],inactive
NC(=O)c1ncn([C@@H]2O[C@H](CO)[C@@H](O)[C@@H]2O)n1,Potency,[1],inactive
CC(=O)OCC(=O)[C@@]12OC(C)(C)O[C@H]1C[C@H]1[C@@H]3C[C@H](F)C4=CC(=O)C=C[C@]4(C)[C@@]3(F)[C@@H](O)C[C@@]12C,Potency,[1],inactive
CC(C)CN(C[C@H](O)[C@H](Cc1ccccc1)NC(=O)O[C@H]1CCOC1)S(=O)(=O)c1ccc(N)cc1,Potency,[1],inactive
CC(=O)O[C@]1(C(C)=O)CC[C@H]2[C@@H]3C=C(Cl)C4=CC(=O)[C@@H]5C[C@H]5[C@]4(C)[C@@H]3CC[C@@]21C,Potency,[1],inactive
Fc1ccc(CNc2ncnc3ccc(F)cc23)cc1,Potency,[1],inactive
same,Potency,[2],16.9 µM (active)
same,Potency,[3],8.49 µM (active)
CC[C@H](C)C(=O)O[C@H]1C[C@H](O)C=C2C=C[C@H](C)[C@H](CC[C@@H](O)C[C@@H](O)CC(=O)O)[C@H]21,Potency,[1],inactive
same,Potency,[2],inactive
same,outcome,[7],inactive
same,Potency,[5],inactive
same,Potency,[6],inactive
CC(C)(OCc1nn(Cc2ccccc2)c2ccccc12)C(=O)O,Potency,[1],inactive
same,Potency,[2],inactive
same,outcome,[7],inactive
same,Potency,[3],inactive
same,Potency,[5],inactive
same,Potency,[6],inactive
COc1ccnc(CS(=O)c2nc3ccc(OC(F)F)cc3[nH]2)c1OC (stereo not drawn),Potency,[1],inactive
same,outcome,[8],inactive
same,Potency,[2],5.49 µM (active) and 16.9 µM (active)
same,Potency,[3],27.5 µM (active) and 21.3 µM (active)
same,Potency,[5],15 µM (active) and 18.6 µM (active)
same,Potency,[6],15 µM (active) and 18.6 µM (active)
CCNC(=O)c1noc(-c2cc(C(C)C)c(O)cc2O)c1-c1ccc(CN2CCOCC2)cc1,Potency,[1],inactive
same,Potency,[2],1.34 µM (active)
same,Potency,[3],2.39 µM (active)
same,Potency,[4],inactive
same,Potency,[5],18.3 nM (active) and 11.8 nM (active)
same,Potency,[6],18.3 nM (active) and 13.2 nM (active)
C[C@H](c1ccc(F)cc1CCCC(=O)O)N(c1cc(F)ccc1F)S(=O)(=O)c1ccc(Cl)cc1,Potency,[1],inactive
same,Potency,[2],16.9 µM (active)
CCCCC[C@H](O)C=C[C@H]1[C@H](O)CC(=O)[C@H]1CC=CCCCC(=O)O,Potency,[1],inactive
same,outcome,[8],inactive
same,Potency,[2],inactive
same,Potency,[5],0.417 µM (active)
same,Potency,[6],23.7 µM (active)
CC1CCN(c2cc(N3CCN(C)CC3)ccc2NC(=O)c2cc(C#N)c[nH]2)CC1,Potency,[1],inactive
same,Potency,[2],1.2 µM (active)
OC[C@H]1O[C@@H](Oc2ccc(O)cc2)[C@H](O)[C@@H](O)[C@H]1O,Potency,[1],inactive
NC(=O)c1nnn(Cc2cc(Cl)c(C(=O)c3ccc(Cl)cc3)c(Cl)c2)c1N,Potency,[1],inactive
same,Potency,[2],26.8 µM (active)
O=S(=O)(NCCNCC=Cc1ccc(Br)cc1)c1cccc2cnccc12,Potency,[1],inactive
CCOC(=O)N1CCN([N+]([O-])=NOc2cc(ON=[N+]([O-])N3CCN(C(=O)OCC)CC3)c([N+](=O)[O-])cc2[N+](=O)[O-])CC1,Potency,[1],inactive
CN1[C@H]2CC[C@H]1CC(OC(=O)c1c[nH]c3ccccc13)C2 (stereo partly drawn),Potency,[1],inactive
same,Potency,[2],12 µM (active)
same,Potency,[3],inactive
Clc1ccc(COC(Cn2ccnc2)c2ccc(Cl)cc2Cl)c(Cl)c1 (stereo not drawn),Potency,[1],inactive
same,Potency,[2],1.07 µM (active)
COc1cc2ncnc(Nc3cc(Br)c(O)c(Br)c3)c2cc1OC,Potency,[1],inactive
same,Potency,[2],inactive
C[C@@H](NC(=O)c1ncnc(N)c1Cl)c1ncc(C(=O)Nc2cc(C(F)(F)F)c(Cl)cn2)s1,Potency,[1],inactive
same,Potency,[2],inactive
Cc1c(-c2cccc3c(CCCOc4cccc5ccccc45)c(C(=O)O)n(Cc4cccnc4)c23)c(COc2ccc(N3CCN([S+](=O)([O-])N(C)C)CC3)cc2)nn1C,Potency,[1],inactive
C[C@@H]1C[C@H]2[C@@H]3CCC4=CC(=O)C=C[C@]4(C)[C@@]3(F)[C@@H](O)C[C@]2(C)[C@@]1(O)C(=O)CO,Potency,[1],inactive
same,outcome,[8],inactive
same,Potency,[6],0.0332 µM (active)
N#CC(=C1Nc2ccccc2S1)c1ccnc(OCc2ccc(CN3CCOCC3)cc2)n1,Potency,[1],1.49 µM (active)
CCCCC(C=O)NC(=O)C(CC(C)C)NC(=O)OCc1ccccc1 (stereo not drawn),Potency,[1],inactive
Cc1cc(-c2ncc(CC(=O)Nc3ccc(-c4cnccn4)cn3)cc2C)ccn1,Potency,[1],inactive
same,Potency,[2],inactive
same,Potency,[3],inactive
same,Potency,[4],inactive
CN(C)c1ccc(-c2nc3ncc(Cl)c(N4CCN(CC(=O)Nc5nccs5)CC4)c3[nH]2)cc1,Potency,[1],inactive
same,Potency,[2],inactive
O=C1NC(=O)C(=Cc2ccc(-c3ccc(F)cc3O)o2)S1,Potency,[1],inactive
O=C(Nc1cccc2c(=O)cc(-c3nn[nH]n3)oc12)c1ccc(OCCCCc2ccccc2)cc1,Potency,[1],inactive
same,outcome,[8],inactive
same,Potency,[2],15.5 µM (active)
same,Potency,[5],inactive
same,Potency,[6],inactive
